Results filed as inconclusive are left out. Activity calls are given as the source filed them. The call rests on the fitted dose curve; in most records, active means well fitted cell-killing curve with a large enough effect; inconclusive means small, poorly fitted or top-dose-only effect, or effect the other way; inactive means no such curve, though single readings can be large or run the other way.
Potency means the concentration at half of the fitted maximal effect.

The assay in a line: Quantitative High-Throughput drug screen in 47 multiple myeloma cell lines against the NCATS MIPE library collection: MM1R_ATCC cell viability assay (AID 1918981). Further: nearly all actives have a fitted effect of over 35% in size. To be noted: MM1R multiple myeloma cells, CellTiter-Glo viability, 48 h; series mostly up to 45.8 µM. The text has this:
PI: Beverly A. Mock Ph.D.
Laboratory of Cancer Biology and Genetics,
Center for Cancer Research, National Cancer Institute,
National Institute of Health, Bethesda, Maryland
Drug resistance and disease progression are common in multiple myeloma (MM) patients, underscoring the need for new therapeutic combinations. […] We hypothesized that effective combinations would reduce MYC expression and enhance p16 activity. […] These preclinical data identify potentially useful drug combinations for evaluation in drug-resistant MM and reveal potential mechanisms of combined drug sensitivity.
Described herein is the primary MIPE qHTS used to cherrypick compounds. Validated compounds were then further tested for potential synergistic activiy.
[1] Peat TJ, Gaikwad SM, Dubois W, Gyabaah-Kessie N, Zhang S, Gorjifard S, Phyo Z, Andres M, Hughitt VK, Simpson RM, Miller MA, Girvin AT, Taylor A, Williams D, D'Antonio N, Zhang Y, Rajagopalan A, Flietner E, Wilson K, Zhang X, Shinn P, Klumpp-Thomas C, McKnight C, Itkin Z, Chen L, Kazandijian D, Zhang J, Michalowski AM, Simmons JK, Keats J, Thomas CJ, Mock BA. Drug combinations identified by high-throughput screening promote cell cycle transition and upregulate Smad pathways in myeloma. Cancer Lett. 2023 Aug 1;568:216284. doi: 10.1016/j.canlet.2023.216284. Epub 2023 Jun 24. PMID: 37356470; PMCID: PMC10408729.
SEQUENCE No. (e.g., 1, 2, 3, etc.); […] (e.g., Cells, Incubation, Reagent, etc.); VALUE and DESCRIPTION.
1; Cells; 5 uL; white, solid bottom 1536-well Greiner assay plate.
2; Compounds; 23 nL; Kalypsis pin tool (Wako USA) equipped with a 1536-well pin head to transfer to the assay plates.
3; Incubation; 48 hours; 37C incubation.
4; Reagent;5uL; CellTiter Glo (Promega).
5; Detector; 425V; Luminescence; Viewlux PerkinElmer.
NOTES (numbers refer to Sequence numbers above)
1. The cell-based screening methods employed in this study were like those previously published. Briefly, the corresponding myeloma cell lines were screened in 1,536-well plates with 500 cells, 5-uL per well for inhibition of cell viability (assessed by measuring ATP levels with CellTiterGlo).
2. NCATS MIPE 4.0 library of approved and investigational drugs were added using the Kalypsis pin tool. Wells treated with DMSO only for 100% viability and media only for 0% viability were used as controls.
3. The assay plates were covered and incubated for 48 hours in a 37C, 5% CO2 incubator with controlled humidity.
4. After 48 hours, CellTilter-GloTM luminescent substrate mix (Promega) reagent was added to the assay plate and plates we incubated for 5 min at room temperature.
5. Signal was measured as median relative luminescence units on a ViewLux (PerkinElmer) multiplate reader.
[1] Heske CM, Davis MI, Baumgart JT, Wilson K, Gormally MV, Chen L, Zhang X, Ceribelli M, Duveau DY, Guha R, Ferrer M, Arnaldez FI, Ji J, Tran HL, Zhang Y, Mendoza A, Helman LJ, Thomas CJ. Matrix Screen Identifies Synergistic Combination of PARP Inhibitors and Nicotinamide Phosphoribosyltransferase (NAMPT) Inhibitors in Ewing Sarcoma. Clin Cancer Res. 2017 Dec 1;23(23):7301-7311. doi: 10.1158/1078-0432.CCR-17-1121. Epub 2017 Sep 12. PMID: 28899971; PMCID: PMC6636827.
For the molecule `CC(C)C[C@@H](C(=O)N[C@H](C(=O)OC1CCCC1)c1ccccc1)[C@H](O)C(=O)NO`, the Potency is 18.7 µM (active).
Under `COc1cc([C@@H]2c3cc4c(cc3[C@@H](O[C@@H]3O[C@@H]5CO[C@@H](C)O[C@@H]5[C@H](O)[C@@H]3O)[C@H]3COC(=O)[C@H]23)OCO4)cc(OC)c1O` stands 0.372 µM (active).
Consider `CN(C(Cc1ccc(OS(=O)(=O)c2cccc3cnccc23)cc1)C(=O)N1CCN(c2ccccc2)CC1)S(=O)(=O)c1cccc2cnccc12` (stereo not given), for which the Potency is 16.6 µM (active).
Then `CCn1c(-c2nonc2N)nc2cncc(CNC3CCNCC3)c21`, with 16.6 µM (active).
Then `CC1(COc2ccc3c(c2)ncn3-c2ccc3cccc(N4CCC(N)CC4)c3n2)COC1`, with 0.526 µM (active); and `Nc1ncnc2c1c(-c1cccc(OCc3ccccc3)c1)cn2C1CC(CN2CCC2)C1` (stereo not given), with 4.69 µM (active).
Then `N[C@@H](CC(=O)N1CCn2c(nnc2C(F)(F)F)C1)Cc1cc(F)c(F)cc1F`, with “inactive”; and `C[C@@H]1CC=CC=CC=CC=C[C@@H](O[C@@H]2O[C@H](C)[C@@H](O)[C@H](N)[C@H]2O)C[C@@H]2O[C@](O)(C[C@@H](O)C[C@@H]3O[C@@H]3C=CC(=O)O1)C[C@H](O)[C@@H]2C(=O)O`, with 14.8 µM (active).
As to `CCC(=C(CC)c1ccc(O)cc1)c1ccc(O)cc1`, the Potency was 14.8 µM (active).
Then `Cc1nc(NC(=O)N2CCC[C@@H]2C(N)=O)sc1-c1csc(C(C)(C)C)n1`, with 5.9 µM (active); and `CC(C)N(CCCNC(=O)Nc1ccc(C(C)(C)C)cc1)C[C@H]1O[C@@H](n2cc(Br)c3c(N)ncnc32)[C@H](O)[C@H]1O`, with 20.9 µM (active).
Under `CN1C(=O)C(Cc2c[nH]c3ccccc23)NC1=S` (stereo not given) stands “inactive”; under `O=C(c1ccc(C=Cc2n[nH]c3ccccc23)cc1)N1CCNCC1`, 13.2 µM (active); under `CCCCC[C@H](O)C=C[C@H]1[C@H](O)CC(=O)[C@H]1CCCCCCC(=O)O`, “inactive”.
For `CN(C)c1ccccc1CN1CCCN(Cc2ccccc2N(C)C)C1c1ccncc1`, the Potency is 18.7 µM (active).
Then `CC(C)(C)c1nc(-c2cccc(NS(=O)(=O)c3c(F)cccc3F)c2F)c(-c2ccnc(N)n2)s1`, with 18.7 µM (active).
As to `C[C@@]1(c2cc(-c3cncnc3)c(F)cc2F)CCSC(N)=N1`, the Potency result was “inactive”.
Under `CC(C)(CO)[C@@H](O)C(=O)NCCC(=O)O` stands “inactive”; under `O=C(O)CCNc1cc(N2CCc3ccccc3CC2)nc(-c2ccccn2)n1`, 16.6 µM (active).
Under `CN1N=C(N)c2cn([C@@H]3O[C@H](COP(=O)(O)O)[C@@H](O)[C@@H]3O)c3ncnc1c23` stands 5.9 µM (active); under `COC1CCC(C(=O)c2ccc3nc4c(cc3c2)CCCO4)CC1` (stereo not given), 18.7 µM (active).
As for `CN[C@H]1[C@@H](O[C@@H]2[C@H](O[C@@H]3[C@@H](O)[C@@H](O)[C@@H](N=C(N)N)[C@@H](O)[C@@H]3N=C(N)N)O[C@H](C)[C@@]2(O)C=O)O[C@@H](CO)[C@@H](O)[C@H]1O`, the Potency entry was “inactive”.
Under `CC(=O)N1CCN(c2ccc(OCc3nn(C)c(C)c3-c3cccc4c(CCCOc5cc(C)c(Cl)c(C)c5)c(C(=O)O)n(Cc5cccnc5)c34)cc2)CC1` stands 20.9 µM (active).
Then `CCOC(=O)[C@H]1O[C@H]1C(=O)N[C@@H](CC(C)C)C(=O)NCCC(C)C`, with “inactive”; and `COc1nccc(-c2c(-c3ccc(F)cc3)ncn2C2CCC(O)CC2)n1` (stereo not given), with 18.7 µM (active).
Under `N#CC(=C1Nc2ccccc2S1)c1ccnc(OCc2ccc(CN3CCOCC3)cc2)n1` stands 14.8 µM (active); under `NC(=O)c1ccc(N(C(N)=O)c2c(F)cccc2F)nc1-c1ccc(F)cc1F`, “inactive”; under `CC(NCCc1ccc(O)cc1)C(O)c1ccc(O)cc1` (stereo not given), 4.18 µM (active).
Consider `CCCCCOC(=O)Nc1nc(=O)n([C@@H]2O[C@H](C)[C@@H](O)C2O)cc1F` (stereo not given in full), for which the Potency entry is “inactive”.
Then `CC(C)(F)C[C@H](N[C@@H](c1ccc(-c2ccc(S(C)(=O)=O)cc2)cc1)C(F)(F)F)C(=O)NC1(C#N)CC1`, with “inactive”.
As for `COc1cc2nccc(Oc3ccc(NC(=O)Nc4ccc(F)cc4F)c(F)c3)c2cc1OC`, the Potency was 2.96 µM (active).
Then `Cc1ccc(NC(=O)c2ccc(CN3CCN(C)CC3)cc2)cc1Nc1nc(-c2cccnc2)cs1`, with 20.9 µM (active); and `Fc1ccc(CNc2ncnc3ccc(F)cc23)cc1`, with 10.5 µM (active); and `CN[C@@H]1CN(c2ccc3c(=O)c(C(=O)O)cn(-c4nccs4)c3n2)C[C@@H]1OC`, with 0.407 µM (active).
Then `CN(C)CCN(Cc1ccc(Cl)cc1)c1ccccn1`, with “inactive”; and `O=C1C(CCC(O)c2ccc(F)cc2)C(c2ccc(O)cc2)N1c1ccc(F)cc1` (stereo not given), with “inactive”; and `CNc1nc(-c2ccc3c(N)n[nH]c3c2)cc(N2C[C@@H](C(=O)NC3CCCCC3)CC[C@@H]2C)n1`, with 18.7 µM (active).
Then `CC(C)[C@H](O)C(=O)N[C@@H](C)C(=O)N[C@@H]1C(=O)N(C)CCc2ccccc21`, with “inactive”; and `CCCCn1c(=O)n(Cc2ccccc2F)c(=O)c2[nH]c(Cc3ccc(NC(C)=O)cc3)nc21`, with “inactive”; and `Nc1ccn([C@@H]2O[C@H](CO)[C@@H](O)[C@H]2O)c(=O)n1`, with 0.0526 µM (active).

For the origin of these results see PubChem BioAssay (NCATS).
